PubChem BioAssay (Tox21)
Calls of active or inactive are those of the source. The call rests on the fitted dose curve.

target: Thyrotropin-releasing hormone receptor (Homo sapiens) (UniProt P34981); assay: qHTS assay to identify small molecule agonists of the thyrotropin-releasing hormone receptor (TRHR) signaling pathway (AID 1346891); conditions: TRHR-HEK293 calcium fluorescence, agonist mode; series mostly up to 57.6 µM; activation: at the top concentration;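 further: HEK293 cells expressing TRHR with calcium dye readout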
Sequence (P34981 whole entry, looked up): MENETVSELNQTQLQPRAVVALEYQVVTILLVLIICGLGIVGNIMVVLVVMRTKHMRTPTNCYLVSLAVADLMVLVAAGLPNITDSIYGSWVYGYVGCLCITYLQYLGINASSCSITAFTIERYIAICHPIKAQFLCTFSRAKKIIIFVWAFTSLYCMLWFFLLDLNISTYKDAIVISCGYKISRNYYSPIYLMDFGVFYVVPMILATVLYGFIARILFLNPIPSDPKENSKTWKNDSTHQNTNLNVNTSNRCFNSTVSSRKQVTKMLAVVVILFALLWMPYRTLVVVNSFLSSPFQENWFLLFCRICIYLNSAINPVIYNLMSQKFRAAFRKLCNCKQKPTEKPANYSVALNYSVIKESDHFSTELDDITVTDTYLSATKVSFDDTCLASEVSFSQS
Text: National Center for Advancing Translational Sciences [NCATS] NIH Chemical Genomics Center [NCGC] U.S. Environmental Protection Agency [EPA] National Institutes of Environmental Health Sciences [NIEHS] National Toxicology Program [NTP] Assay overview: Thyrotropin-releasing hormone (TRH) receptor (TRHR) is a G-protein-coupled receptor which binds the tripeptide thyrotropin releasing hormone. TRHR is found in the brain and, when bound by TRH, acts (through phospholipase C) to increase intracellular inositol trisphosphate. It plays a crucial role in the anterior pituitary where it controls the synthesis and secretion of thyroid stimulating hormone and prolactin. The TRHR-Hek293 assay is a cell-based assay, and it has the potential to screen G protein-coupled receptors. A compound/drug can either activate (agonist) or suppress (antagonist) GPCRs that can be monitored by levels of intracellular calcium. Using this assay, the Tox21 10K compound library was screened to identify potential TRHR agonists.
Assay Protocol Summary: The TRHR-Hek293 cells were dispensed at 1500cells/4uL/well in 1536-well black-clear bottom plates using a Multidrop dispenser. After the assay plates were incubated at a 37 C/5% CO2 incubator for 18 hours, 4 uL of Dye-Loading Solution was added to each well. The plates were incubated at 37 C for 2 hours. For agonist mode, 23 nL of compounds dissolved in DMSO, positive controls or DMSO only was transferred to the assay plate by a pin tool. The fluorescence intensity in the plates was measured using FDSS 7000EX kinetic plate reader for 3 min at 1 sec intervals. Each test compound was measured at 15 concentrations and in triplicates.
On the % scale 0 is the no-effect control and ±100 the full control effect.

Row | SMILES | activation | outcome
1 | CCc1ccc(C2CCNCC2)cc1 | 0.0162% [at 26.5 µM] (inactive) | –
2 | CCOC(=O)Nc1cccc(OC(=O)Nc2ccccc2)c1 | -0.231% (inactive) | –
3 | C=CCc1cc(OC)c2c(c1)OCO2 | 0.588% (inactive) | –
4 | NCC1(CC(=O)O)CCCCC1 | 0.0048% [at 26.5 µM] (inactive) | –
5 | COc1ccccc1OC | -0.73% (inactive) | –
6 | CC[C@@H](CO)NC(=O)[C@@H]1C=C2c3cccc4c3c(cn4C)C[C@H]2N(C)C1 | -0.451% [at 26.5 µM] (inactive) | –
7 | CCCCCCC(=O)CCCCCC/C=C/C[C@@H](O)[C@H](O)[C@@](N)(CO)C(=O)O | 0.008% [at 11.8 µM] (inactive) | –
8 | CN1C(=O)COc2c(C(=O)NC3CN4CCC3CC4)cc(Cl)cc21 (stereo not given) | -0.374% [at 26.5 µM] (inactive) | –
9 | Cc1ccc2cc(C)ccc2c1 | 0.0376% (inactive) | –
10 | O=C(Cl)CCl | -0.117% (inactive) | –
11 | CC(C)(C)C(=O)Cl | -0.0425% (inactive) | –
12 | C[C@]12C=CC(=O)C=C1CC[C@@H]1[C@@H]2CC[C@@]2(C)[C@H]1CC[C@]2(C)O | 0.888% [at 26.5 µM] (inactive) | –
13 | Clc1ccc(C(Cl)(Cl)Cl)cn1 | 1.23% (inactive) | –
14 | CCOC(=O)C(SP(=S)(OC)OC)c1ccccc1 (stereo not given) | 0.135% (inactive) | –
15 | CCC(C(N)=O)N1CCCC1=O (stereo not given) | -0.358% [at 26.5 µM] (inactive) | –
16 | CS(=O)(=O)Cl | -0.245% (inactive) | –
17 | Cc1ccc(S(=O)(=O)N[C@@H](CCCCN)C(=O)CCl)cc1 | -0.154% [at 26.5 µM] (inactive) | –
18 | ClCCCCl | 0.14% (inactive) | –
19 | C=C(C)[C@H]1CN[C@H](C(=O)O)[C@H]1CC(=O)O | 0.29% [at 26.5 µM] (inactive) | –
20 | C=CCN1CC[C@]23CCCC[C@H]2[C@H]1Cc1ccc(O)cc13 | -0.56% [at 26.5 µM] (inactive) | –

Row | SMILES | activation | outcome
21 | COc1ccc2c(C(=O)c3ccc(Cl)cc3)c(C)n(CC(=O)O)c2c1 | -0.155% [at 26.5 µM] (inactive) | –
22 | CCC(=O)c1ccc(Cl)cc1 | 0.203% (inactive) | –
23 | CC(Cc1ccccc1)NCCn1cnc2c1c(=O)n(C)c(=O)n2C (stereo not given) | 0.535% (inactive) | –
24 | O=C(NC(=O)c1c(F)cccc1F)Nc1cc(Cl)c(F)c(Cl)c1F | -0.825% (inactive) | –
25 | O=C1C2CC=CCC2C(=O)N1SC(Cl)(Cl)Cl (stereo not given) | – | inactive
26 | O=C(Cl)c1ccccc1 | -0.398% (inactive) | –
27 | O=C(CCl)NCO | -0.107% (inactive) | –
28 | O=C(Cl)C(Cl)Cl | -0.388% (inactive) | –
29 | O=C(O)CBr | -0.595% (inactive) | –
30 | C=C(Cl)CCl | -0.0391% (inactive) | –
31 | CCCC(C)C1(CC)C(=O)N=C(S)NC1=O (stereo not given) | -0.51% [at 26.5 µM] (inactive) | –
32 | CCOC(=O)c1ncn2c1CN(C)C(=O)c1c(I)cccc1-2 | -0.143% [at 26.5 µM] (inactive) | –
33 | CCC(C)(C#N)N=NC(C)(C#N)CC (stereo not given) | 0.0872% (inactive) | –
34 | COP(=O)(OC)O/C(C)=C/C(=O)N(C)C | -0.209% (inactive) | –
35 | CCc1cc(OC)c(C[C@H](C)N)cc1OC | 0.17% (inactive) | –
36 | CCN[C@@H](C)Cc1cccc(C(F)(F)F)c1 | 0.444% [at 26.5 µM] (inactive) | –
37 | C[C@H]1CCCC(=O)CCC/C=C/c2cc(O)cc(O)c2C(=O)O1 | – | inactive
38 | CCCOC(=O)c1cncn1C(C)c1ccccc1 (stereo not given) | -0.176% [at 26.5 µM] (inactive) | –
39 | CCN(CCO)CCO | 0.384% (inactive) | –
40 | CCN(CC)C1CCCCC1 | 0.612% (inactive) | –
